Test results: PubChem BioAssay AID540364 (The Scripps Research Institute Molecular Screening Center, 2011)
About 2,000 (0.56%) of roughly 360,000 compounds were called active.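 How the source made its calls: active means activation above the average of all compounds screened plus 3 SD, cutoff fixed separately per campaign (cut at about 7.5% in these data); inactive means the rest.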 This excerpt belongs to a sample that is enriched for actives.

test: GAA850 frataxin promoter reporter upregulation – cell-based, luciferase luminescence, HEK293 lucGAA850, primary screen (AID 540364); settings: HEK293 lucGAA850 FXN promoter luciferase reporter, 24 h; at 6 µM; active compounds read high; percent of 10 µM SAHA response;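 further: 0% = DMSO wells and 100% = 10 µM SAHA wells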

SMILES | activation
Cc1ccc(C(=O)NNC(=O)c2cc3cc4ccccc4nc3s2)cc1 | -0.4% (inactive)
CN(C)CCNC(=O)c1ccc(Cl)c2cc3ccccc3nc12 | 22.7% (active)
CCCCCCCCCCCCN1[C@@H](CC(C)=O)c2cc(F)cc(F)c2S1(=O)=O | 0.59% (inactive)
COc1cc(OC)cc(-c2c(-c3cccs3)c3cc(-c4ccc(OC)cc4F)ccc3n2C)c1 | 0.9% (inactive)
CCN1C(=O)[C@H]2[C@@H](c3ccc(C)cc3)N3C(=O)N(c4cccc(Br)c4)C(=O)[C@@]3(CC)[C@H]2C1=O | 5.85% (inactive)
COc1ccccc1C1=Nc2cccc3cccc(c23)N1 | 11.7% (active)
COc1ccc(OC)c(NC(=O)CSc2nc3cccnc3n2C)c1 | 1.38% (inactive)
CCCCn1c(SCC(=O)NCCc2ccc(OC)c(OC)c2)nc2c1c(=O)n(C)c(=O)n2C | 7.97% (active)
CC(=O)N1c2ccc(S(=O)(=O)N3CCCC(C(=O)Nc4cccc(F)c4)C3)cc2CC1C (centres undefined) | 1.26% (inactive)
Cn1c(=O)n(C)c(=O)n(CC(=O)N2CCCCC2)c1=O | -1.79% (inactive)
CCOc1cc(/C=N/Nc2cc(C)nc3ccc(C)cc23)ccc1O | -0.68% (inactive)
CCOC(=O)c1c(C)oc2cc(Br)c(OCC(N)=O)cc12 | -1.34% (inactive)
c1ccc2c(c1)OCC(c1nn3cnnc3s1)O2 (centres undefined) | 3.93% (inactive)
Cc1cccc(C(=O)Nc2ccccc2C(=O)NCc2cccnc2)c1 | 0.13% (inactive)
CC(C)c1cc(C(=O)O)n[nH]1 | -1.31% (inactive)
O=C(/C=C/Nc1ccccc1)c1cnc(-c2ccccc2)s1 | -1.96% (inactive)
Cc1[nH]c2ccccc2c1C(=O)C(C)Sc1nnc(C2CC2)o1 (centres undefined) | -0.9% (inactive)
CC(=O)Nc1cc(-c2ccccc2N(C)C)cn2c(-c3ccc(F)c(Cl)c3)cnc12 | 1.24% (inactive)
Cc1cc(C)n2nc(CNS(=O)(=O)c3c(F)c(F)c(F)c(F)c3F)nc2n1 | 8.27% (active)
Cc1ccc(O/C=C2\OC(=O)c3ccccc32)cc1 | -0.57% (inactive)
Cc1c(-c2ccccc2)nc(N)c(C#N)c1-c1cccs1 | 8.43% (active)
CC1C/C(=N/NC(=O)c2cccs2)CC(C)(C)C1 (centres undefined) | 2.63% (inactive)
O=C1CSC2=NCN(c3ccccc3)CN12 | 1.46% (inactive)
Cn1nnnc1SCc1cc(=O)[nH]c2ccccc12 | 0.27% (inactive)

SMILES | activation
COc1ccc(CNC(=O)[C@@H]2CC=C[C@@H]3CCN(C4CC4)C(=O)[C@@H]32)cc1 | -0.64% (inactive)
Cc1nc(SCc2ccc(F)cc2)c([N+](=O)[O-])[nH]1 | 0.83% (inactive)
Cc1cccc(C(=O)NC2CCN(CC(=O)Nc3cccc(Cl)c3)CC2)c1 | -1.24% (inactive)
Cc1cccc(N2C(=O)N3[C@H](c4ccc(F)cc4)[C@@H]4C(=O)N(C5CCCCC5)C(=O)[C@@H]4[C@]3(Cc3ccccc3)C2=O)c1 | 5.49% (inactive)
COc1ccc(N2C(=O)CNC2=S)cc1 | -3.02% (inactive)
CC1(C(=O)NS(=O)(=O)c2ccccc2Cl)CCN1C(=O)c1cccc(F)c1 (centres undefined) | 1.46% (inactive)
COc1cccc(Nc2nc(N)c([N+](=O)[O-])c(NCc3ccco3)n2)c1 | 12.7% (active)
Cc1ccc(C(NC(=O)C2CCN(CCOc3ccc(Cl)cc3Cl)CC2)c2ccccn2)cc1 (centres undefined) | 1.16% (inactive)
CCCNC(=O)C1(C)CCCN(Cc2c(C)nn(-c3ccccc3)c2C)C1 (centres undefined) | 0.72% (inactive)
COc1cc(OC)cc(C(=O)NCCCn2ccnc2)c1 | 1.13% (inactive)
Cc1ccccc1Nc1c([N+](=O)[O-])ccc2nonc12 | 8.33% (active)
COC(=O)CSc1snnc1-c1ccc(Cl)c(Cl)c1 | 2.88% (inactive)
CCc1c(N=O)c(-c2ccccc2)n(O)[n+]1[O-] | 3.14% (inactive)
CCc1noc(C)c1C(=O)N1CCN(S(=O)(=O)c2cccc(C(F)(F)F)c2)CC1 | -0.49% (inactive)
Cc1ccc(NC(=O)C(CC(=O)O)C2CCCO2)c(C)c1 (centres undefined) | 0.8% (inactive)
O=C1COc2ccc(C(=O)COC(=O)c3cccnc3Cl)cc2N1 | 1.97% (inactive)
Cc1ccc2cc(/C=N/Nc3ccc(C(=O)O)cc3)c(Cl)nc2c1 | 8.93% (active)
CC(Oc1ccccc1)C(=O)NN1Cc2ccccc2C1=N (centres undefined) | 2.03% (inactive)
Clc1ccc(-c2nnc(-c3ccccc3)nc2N2CCSCC2)cc1 | -1.26% (inactive)
CCc1nnc(NC(=O)CSc2nnnn2-c2cccc(C(C)=O)c2)s1 | 0.27% (inactive)
Cc1nnc(Sc2nc3c(c(=O)[nH]c(=O)n3C)n2Cc2ccccc2)s1 | 21.3% (active)
NC(c1csc(NC(=O)Nc2cccc(C(F)(F)F)c2)n1)C1CCCCC1 (centres undefined) | 0.57% (inactive)
CCOC(=O)[C@@H]1[C@H]2COc3ccc(Br)cc3[C@H]2N2C(=O)N(c3ccc(C)cc3)C(=O)[C@@]12C | 0.65% (inactive)
COc1cccc(-n2c(SCC(=O)NC3CCS(=O)(=O)C3)nc3ccccc3c2=O)c1 (centres undefined) | -0.8% (inactive)

SMILES | activation
CCc1nnc(NC(=O)CSc2nnc(COc3ccc(C#N)cc3)n2-c2ccccc2)s1 | 0.66% (inactive)
CCN(C[C@H]1N[C@@](Cc2ccccc2)(C(=O)OC)[C@H]2C(=O)N(Cc3ccccc3)C(=O)[C@@H]12)C(=O)c1ccc(C)cc1 | -1.78% (inactive)
CC(=O)N1CCN(c2ccc(NCc3ccc(C(C)C)cc3)cc2)CC1 | -1.92% (inactive)
CN(C(=O)c1cccc(NC(=O)Cc2ccc(NC(=O)C3CCCN(C(=O)C4CC4)C3)cc2)c1)C1CC1 (centres undefined) | 0.38% (inactive)
Oc1ccccc1-c1cc(-c2ccc(Cl)cc2)n[nH]1 | 8.31% (active)
CC1(C(=O)N/N=C/c2cc3c(cc2Br)OCO3)CC1(Br)Br (centres undefined) | 8.27% (active)
CCOC(=O)C1CCN(C(=O)c2ccc3c(=O)n4nc(Nc5ccccc5CC)sc4nc3c2)CC1 | 0.72% (inactive)
Cc1nc(-c2ccc(F)cc2)c(CC(=O)Nc2cccc(S(=O)(=O)N3CCOCC3)c2)s1 | -0.93% (inactive)
CCn1c(NCCc2ccc(OC)c(OC)c2)nc2c1c(=O)n(C)c(=O)n2C | -0.8% (inactive)
COC(=O)CN(C(=S)Nc1ccc(Cl)cc1)C1CC(=O)N(c2ccc(OC)cc2)C1=O (centres undefined) | 1.91% (inactive)
COc1ccc(C(O)c2nc(-c3ccc(OC)nc3)cs2)cc1 (centres undefined) | 0.21% (inactive)
CCC1CO/C(=C(\C(=C(Cl)Cl)N2CCOCC2)[N+](=O)[O-])N1 (centres undefined) | 1.9% (inactive)
Cc1nc(-c2ccc(F)cc2)c(CC(=O)N2CCN(S(=O)(=O)c3ccc(F)cc3)CC2)s1 | 1.58% (inactive)
COc1ccc(CCNCC(O)Cn2ccc3ccccc32)cc1OC (centres undefined) | 0.29% (inactive)
CCN(CC)CCNS(=O)(=O)c1ccc(/C=C/C(=O)O)cc1 | 3.64% (inactive)
Cc1cccc(-n2c(Cc3cc(=O)[nH]c(=O)[nH]3)nnc2SCC(=O)Nc2cccc(C(F)(F)F)c2)c1 | 0.62% (inactive)
Cc1ccc(OCC(=O)Nc2ccc(-c3nnc(-c4ccco4)o3)cc2)cc1 | 9.76% (active)
c1ccc(-c2cc(-c3ccccc3)[nH]n2)cc1 | 10.4% (active)
COc1cc(/C=C2\Oc3ccc(C#Cc4ccc(O)cc4)cc3C2=O)cc(OC)c1 | -0.08% (inactive)
CC1(Cc2ccccc2C#N)C(=O)Nc2ccc(-c3ccc4[nH]ccc4c3)cc21 (centres undefined) | -5.44% (inactive)
C[C@H]([C@@H](O)[C@@H](O)[C@@H](C)C(C)(C)C)[C@H]1CC[C@H]2C3CC[C@H]4C[C@H](OS(=O)(=O)O)[C@@H](OS(=O)(=O)O)C[C@]4(C)[C@H]3CC[C@]12C (some centres undefined) | -1.51% (inactive)
O=C1CS(=O)CN1c1ccc(Oc2ccccc2)cc1 (centres undefined) | 0.15% (inactive)
Cc1cc(-c2n[nH]c(=S)n2/N=C/C(Br)=C/c2ccccc2)n[nH]1 | -0.09% (inactive)
CCOC(=O)C1Sc2[nH]c(=O)sc2C(c2ccc(Cl)cc2)C1C(=O)OCC (centres undefined) | -10.5% (inactive)

SMILES | activation
Fc1ccccc1/C=N/Nc1cc(N2CCCCC2)ncn1 | 8.75% (active)
CCOC(=O)C1CCN(c2ncnc3c2c(-c2ccccc2)cn3-c2ccc(C)cc2)CC1 | 0.35% (inactive)
Cc1cc(=O)oc2c3c(cc(OCC(=O)NCC(O)c4ccccc4)c12)OC(C)(C)CC3 (centres undefined) | 1.51% (inactive)
COc1ccc(Nc2oc(-c3ccccc3Cl)nc2C#N)cc1 | -4.29% (inactive)
CCN(C[C@H]1N[C@@](CC)(C(=O)OC)[C@H]2C(=O)N(Cc3ccccc3)C(=O)[C@@H]12)S(=O)(=O)c1ccc(C(F)(F)F)cc1 | 15.9% (active)
COc1ccc(-c2csc(Nc3ccc(O)cc3)n2)cc1 | 8.06% (active)
CC(=O)c1ccc(-c2cnc3c(NC=O)cc(-c4cccc(NS(C)(=O)=O)c4)cn23)cc1 | -2.27% (inactive)
O=C(NC1CCCC1)C(c1ccco1)N(C(=O)c1csnn1)c1ccccc1 (centres undefined) | 0.36% (inactive)
COc1ccc(-c2csc(Cc3nc(O)cs3)n2)cc1 | 21.7% (active)
Cc1ccc(OCCCCc2c(C)n[nH]c2C)cc1 | 0.87% (inactive)
O=C(NC1CCCCC1)c1cc(C2CC2)on1 | 2.15% (inactive)
O=C(Nc1ccccc1N1CCCC1)c1ccc2ccccc2c1 | 1.86% (inactive)
O=[N+]([O-])c1ccccc1OCCCCN1CCCCC1 | 1.12% (inactive)
Cc1ccc(N2C(=O)N3[C@@H]4c5ccccc5OC[C@@H]4[C@@H](c4ccccc4)[C@@]3(C)C2=O)cc1 | -0.85% (inactive)
CCN(C[C@H]1N[C@@](CC)(C(=O)OC)[C@H]2C(=O)N(Cc3ccccc3)C(=O)[C@@H]12)S(=O)(=O)c1ccccc1 | 3.23% (inactive)
CCOc1ccc(N2C(=O)/C(=C/c3ccc(C)o3)N(C)C2=S)cc1 | 4.15% (inactive)
Cc1ccc(Nc2nc(-c3ccc(O)cc3O)cs2)nc1 | 2.15% (inactive)
O=C(NCCN1CCOCC1)c1ccccc1N1C(=O)[C@@H]2Cc3c([nH]c4ccccc34)C(c3cccc(Cl)c3)N2C1=O (some centres undefined) | -10.6% (inactive)
N#CCCCn1c(O)c(N=NC(=O)C(O)c2ccccc2)c2ccccc21 (centres undefined) | 1.76% (inactive)
COc1ccc([C@@H]2[C@@H]3C(=O)N(C(C)(C)C)C(=O)[C@@H]3[C@]3(Cc4ccccc4)C(=O)N(c4cccc(Br)c4)C(=O)N23)cc1 | 0.35% (inactive)
COC(=O)CNC(=O)c1ccccc1[N+](=O)[O-] | 1.03% (inactive)
CC1CN(Cc2ccco2)C(=S)N(c2ccccc2)C1=O (centres undefined) | 2.7% (inactive)
